Assay results published in the supplement of paper PMC6555819.

Key:
Test in all cases: PBM binding z-score (relative to random genomic background probes); higher = stronger binding; sequences stand for … in GC…GCGATTGACAGCGTAGAATGAAGG
[1] = test system: RARb homodimer (NR concentration 270 nM)
How it was run: (§1)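 Scanned fluorescence from custom Agilent 4×180K protein-binding microarrays was regression-normalized. Binding z-scores use random background probes as reference. Ligand-free nuclear receptor dimers were incubated on the arrays for 1 h and detected with antibodies against each partner (one per run).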

[2] = test system: RARg:RXRa (NR concentration 270 nM, RXRa partner concentration 90 nM)
How it was run: as §1

[3] = test system: RARg homodimer (NR concentration 270 nM)
How it was run: as §1

[4] = test system: RXRa DBDmut IVT, anti-RXR (DBD mutation: RXRa K156A/R161A, NR concentration 90 nM)
How it was run: as §1

[5] = test system: RXRa homodimer (NR concentration 180 nM)
How it was run: as §1

[6] = test system: THRa:RXRa (NR concentration 90 nM, RXRa partner concentration 90 nM)
How it was run: as §1

[7] = test system: THRa homodimer (NR concentration 90 nM)
How it was run: as §1

[8] = test system: VDR homodimer (NR concentration 270 nM)
How it was run: as §1

Sequence GCGACTGGGTCATCAGCAGGTTACCATAACTTAA has a PBM binding z-score [1] of 2.55, a PBM binding z-score [2] of 4.89 and a PBM binding z-score [3] of 3.53. It also gave a PBM binding z-score [4] of 0.877, a PBM binding z-score [5] of 3.03 and a PBM binding z-score [6] of 2.88. For the same sequence, the PBM binding z-score [7] was 0.268 and the PBM binding z-score [8] was 0.085.

Work on CGAACTAGGTCATTGACAGGCCAGTGAATAGTAA yielded a PBM binding z-score [1] of 2.44, a PBM binding z-score [2] of 4.45 and a PBM binding z-score [3] of 4.53. The PBM binding z-score [4] was 1.99, the PBM binding z-score [5] was 3.06 and the PBM binding z-score [6] was 2.53. It also gave a PBM binding z-score [7] of 0.248 and a PBM binding z-score [8] of 0.674.

Sequence TCTATTAGTTGATTAAGGCAACCGAAACAGCGGA has a PBM binding z-score [1] of -0.49, a PBM binding z-score [2] of 0.163 and a PBM binding z-score [3] of 0.201. The PBM binding z-score [4] was 1.35, the PBM binding z-score [5] was 0.349 and the PBM binding z-score [6] was 0.746. The PBM binding z-score [7] was 0.601 and the PBM binding z-score [8] was 0.261.

Sequence TCTAGTTGGTCAAAGGTCACAGACTCGAAATGCG has a PBM binding z-score [1] of 5.18, a PBM binding z-score [2] of 7.34 and a PBM binding z-score [3] of 6.39. It also gave a PBM binding z-score [4] of 1.36, a PBM binding z-score [5] of 8.58 and a PBM binding z-score [6] of 4.16. The PBM binding z-score [7] was 1.98 and the PBM binding z-score [8] was 2.22.

CCTGACAGGTGAGAAGGTAACTCAGCCTCGATTA was tested, and the PBM binding z-score [1] was 0.33, the PBM binding z-score [2] was 0.701 and the PBM binding z-score [3] was 0.393. The PBM binding z-score [4] was -0.0911, the PBM binding z-score [5] was 0.509 and the PBM binding z-score [6] was 0.346. For the same sequence, the PBM binding z-score [7] was -0.0701 and the PBM binding z-score [8] was -0.656.

CCGACTGGGGCATAGGTTACCATACTCAGTACGA gave a PBM binding z-score [1] of 0.786, a PBM binding z-score [2] of 0.922 and a PBM binding z-score [3] of 0.833. For the same sequence, the PBM binding z-score [4] was -0.223, the PBM binding z-score [5] was 1.03 and the PBM binding z-score [6] was 0.28. The PBM binding z-score [7] was -0.456 and the PBM binding z-score [8] was -0.332.

AGAATGAGGTTACCAAGGATCAGGGAAACGCTTG showed a PBM binding z-score [1] of 1.02, a PBM binding z-score [2] of 1.94 and a PBM binding z-score [3] of 1.65. For the same sequence, the PBM binding z-score [4] was 0.704, the PBM binding z-score [5] was 2.62 and the PBM binding z-score [6] was 2.94. It also gave a PBM binding z-score [7] of 1.1 and a PBM binding z-score [8] of 0.508.
